# An excerpt weighted towards active compounds, which were near 11% of everything screened.
# 3T3 cytotox: Cytotoxic Profiling in NIH 3T3 Cell Line of Diverse Libraries Using Quantitative High-Throughput Screening. NIH 3T3 viability, CellTiter-Glo ATP luminescence, 48-72 h. Potency, µM (doses to about 96.7 µM), without a hit: at the top dose activity change, negative = cytotoxicity, hits mostly inhibitors. 94,000 tested, 4.3% active. AID 1345082, 2018; note: % is set by controls: 0 for no effect and ±100 for the full control effect; nearly all actives have a fitted effect of over 55% in size
#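 Luminescent ATP readout (CellTiter-Glo, 10 min RT) after 48 or 72 hr compound exposure of NIH 3T3 cells seeded at 400 cells/well in 1536-well format; quantitative HTS.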
# HEK cytotox: Cytotoxic Profiling in HEK 293 Cell Line of Diverse Libraries Using Quantitative High-Throughput Screening. HEK 293 viability, ATP luminescence (CellTiter-Glo), 48-72 h. 94,000 tested, 6.6% active. Potency, µM (highest dose often 115 µM), for inactives: at the top dose activity change, negative = cytotoxicity, hits mostly inhibitors. AID 1345083, 2018; note: % is set by controls: 0 for no effect and ±100 for the full control effect; nearly all actives have a fitted effect of over 60% in size
#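 HEK 293 cells seeded at 250 cells/well were exposed to compound for 48 or 72 hr at 37 degree Celsius. Viability taken as ATP content by CellTiter-Glo luminescence.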
# FLuc inh-1: Firefly luciferase inhibition profiling of diverse chemical library using quantitative high-throughput screening. purified P. pyralis luciferase, luminescence, biochemical. 76,000 tested, 2.5% active. Luciferin 4-monooxygenase (Photinus pyralis), P08659. Potency, µM (series often up to 115 µM), hits mostly inhibitors. AID 1347043, 2019; note: % is set by controls: 0 for no effect and ±100 for the full control effect; nearly all actives have a fitted effect of over 65% in size
#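 Inhibitors were tested against purified firefly luciferase in a biochemical, low-substrate format (both substrates at 10uM) and luminescence measured with a CCD imager.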
# hNpr1 antagonist: Natriuretic polypeptide receptor (hNpr1) antagonism - Primary qHTS; Atrial natriuretic peptide receptor 1 (Homo sapiens), P16066; HEK293 hNpr1 GloSensor cGMP, ANP-stimulated luminescence; Potency, µM (highest dose often 46.3 µM), inactives show top-dose activity change, negative = inhibition, hits mostly inhibitors; 76,000 tested, 1.6% active; calls by dose curve; note: % is set by controls: 0 for no effect and ±100 for the full control effect; nearly all actives have a fitted effect of over 60% in size
#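 HEK293 cells stably expressing human Npr1 and cGMP GloSensor pGS-40F, loaded 2 h with 2% GloSensor reagent, given compound 30 min at room temperature. Luminescence read before and 20 min after 0.1 nM hNppA.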
# FLuc SDR no ATP: Firefly luciferase (FLuc-C-HiBiT) SDR gain of signal screen - without ATP | shares compounds with FLuc inh-1 | Purified FLuc-C-HiBiT, Nano-Glo HiBiT luminescence, no ATP | 1,300 tested, 7.8% active | Potency, µM (titrated, usually from 32.7 µM), for inactives: at the top dose activation (signal gain), most hits filed as activators; note: nearly all actives have a fitted effect of over 55% in size
# FLuc SDR ATP: Firefly luciferase (FLuc-C-HiBiT) SDR gain of signal screen - plus ATP | 1,300 tested, 8.7% active | Potency, µM (top dose mostly 32.7 µM), for inactives: at the highest dose activation (gain of signal), most hits filed as activators | purified FLuc-C-HiBiT + ATP, HiBiT complementation luminescence | shares compounds with FLuc inh-1 | AID 1963319, 2024;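 note: signal reports ligand binding via conformational change of the enzyme rather than luciferase catalysis; % of control where 0% means no effect; nearly all actives have a fitted effect of over 55% in size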
# FLuc inh-2: Firefly luciferase (FLuc-C-HiBiT) enzymatic inhibition screen - Functional assay; Potency, µM (doses to about 32.7 µM), inactives show at the highest dose activity change, negative = inhibition, most hits filed as inhibitors; shares compounds with FLuc inh-1; AID 1963320, 2024; purified FLuc-C-HiBiT enzyme, luciferin luminescence; 1,300 tested, 42% active; note: % is set by controls: 0 for no effect and ±100 for the full control effect; nearly all actives have a fitted effect of over 70% in size
# An asterisk follows results filed as active; i = inactive; ? = inconclusive; · = no result shown; [ ] = another dose, or the depositor's remark. Unless noted, calls come from the whole dose curve; as a rule, active = well fitted curve in the direction sought with a large enough effect; inconclusive = small, poorly fitted or top-dose-only effect, or another doubt; inactive = no such curve, though single readings can be large; an effect the other way counts as inactive or inconclusive. Potency is the fitted concentration of half-maximal effect.
SMILES,3T3 cytotox,HEK cytotox,FLuc inh-1,hNpr1 antagonist,FLuc SDR no ATP,FLuc SDR ATP,FLuc inh-2
COc1ccc(C(=O)N2CCCC2C(=O)N2CCC(c3ccccc3)CC2)cc1 (stereo unspecified),-9%,-24%,·,·,·,·,·
COc1ccc(C(=O)N[C@H]2C[C@@H](c3nc(-c4cncnc4)no3)N(C)C2)cc1,-12%[138 µM],-4%[172 µM],?,3%[70.6 µM],·,·,·
O=C1CN([S+](=O)([O-])c2ccc(F)cc2)CC(O)CN1CCOc1ccccc1 (stereo unspecified),-20%,?,·,·,·,·,·
COc1ccc(CC(=O)N2CCC3(CC2)CN([S+](=O)([O-])c2ccccc2)CCO3)cc1,-19%,-25%,·,·,·,·,·
Cc1ccc(CN2CCN(c3nc(C)ccc3C#N)CC2CCO)cc1 (stereo unspecified),-26%,?,i,-3%,·,·,·
COc1cccc(CC(=O)Nc2ccc(-c3nc4ccccc4s3)cc2Cl)c1,·,·,·,·,13%,9%,-9%
COc1ccc(-c2cc(N3CCCN(C(=O)Cc4ccccc4Br)CC3)n[nH]2)cc1,?,?,i,-4%,·,·,·
COc1cccc(CN2CCNc3cc(-c4ccnc(C)c4)ncc3C2)c1,?,71µM*,14µM*,-4%[70.6 µM],17%[49.3 µM],16%[49.3 µM],?
CSc1ccc(/C=C/c2nc3ccccc3n2S(=O)(=O)c2ccc(Br)cc2)cc1,·,·,·,·,7.9µM*,?,0.7µM*
Cc1ccc(C(=O)Nc2ccccc2C(=O)O)cc1S(=O)(=O)N1CCCCCC1,·,·,·,·,?,?,2.8µM*
COc1cccc(CNc2nc3ccccc3c3nc(-c4cccc(C)c4)nn23)c1,·,·,·,·,19%,13%,?
COCCNC(=O)c1cc(-c2ccsc2)nc2c1cnn2C,?,-9%[172 µM],·,·,·,·,·
COc1ccc(-c2cnc3[nH]cc(CC(=O)N4CCN(c5ccccn5)CC4)c3c2)cc1,?,79µM*,7.1µM*,?,24%[49.3 µM],15%[49.3 µM],?
COc1ccc(CCNC(=O)c2ccc3nc(-c4ccccn4)oc3c2)cc1,-16%,?,·,·,·,·,·
CC(=O)N1CCC(N2C[C@H](O)C[C@H]2c2nc(-c3ccc4c(c3)OCO4)no2)CC1,-18%[174 µM],-19%[172 µM],i,-5%[70.6 µM],·,·,·
CCN1CCN(C(=O)c2cc(-c3cc(Cl)cc(Cl)c3)c3nncn3n2)CC1,?,-7%,·,·,·,·,·
CC(C)c1ccc(NC(=O)C2CCN(C(=O)c3ncn4c3COC(c3ccccc3)C4)CC2)cc1 (stereo unspecified),i,6%,2.5µM*,-23%,13%,?,3.5µM*
Cc1ccc(-c2cc3c(=O)n(CCNC(=O)c4nccc5ccccc45)ccn3n2)c(C)c1,?,45µM*,3.5µM*,-12%,23%,16%,8.8µM*
COc1cc(F)ccc1-c1nc(N2CCOCC2)cc2c1CN(CC1CC1)C2=O,-38%[138 µM],?,i,-2%[70.6 µM],·,·,·
O=C(Nc1cccc(F)c1)Nc1ccc2n(c1=O)C[C@H]1C[C@@H]2CN(C(=O)c2ccc(F)cc2)C1,?,40µM*,10µM*,-22%,14%,10%,?

# Assay outcomes as filed in PubChem BioAssay.
